Screening results deposited in PubChem BioAssay by National Center for Advancing Translational Sciences (NCATS).
KAT2A inh: GCN5L2 (KAT2A) acetyltransferase inhibition | Q92830 | Potency, µM (titrated, usually from 58.9 µM), inactives show at the top dose activity change, negative = inhibition, hits mostly inhibitors | GCN5L2 HAT assay, ThioGlo1 CoA-SH fluorescence | hit rate 0.21% among 390,000
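ThioGlo1-coupled HAT assay: 20nM GCN5L2, 70uM acetyl-CoA, 75uM H3(1-25) peptide, pH 7.5. Fluorescence read at 340/540nm at start and after 20 min at room temperature.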
APE1 inh-1: inhibitors of human APE1 endonuclease | P27695 | recombinant APE1, TAMRA/BHQ-2 abasic DNA cleavage fluorescence | Potency, µM (series often up to 65.8 µM), for inactives: at the top dose activity change, negative = inhibition, usual class: inhibitors | hit rate 0.35% among 350,000 | AID 2517;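 also: plate controls were vehicle for no effect and reference inhibitor for full effect; nearly all actives have a fitted effect of over 55% in size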
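Endonuclease cleavage of a quenched abasic-site DNA duplex (50 nM) by APE1 (0.75 nM) was tracked by TAMRA dequenching. Compounds were preincubated with enzyme 15 min at room temperature; data normalized to buffer-only and DMSO wells plus NSC13755 control.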
TDP1 inh: TDP1 (human) enzyme inhibition. recombinant TDP1, AlphaScreen DNA substrate cleavage. hit rate 0.28% among 350,000. Q9NUW8. Potency, µM (titrated, usually from 130 µM), for the others: top-dose activity change, negative = inhibition, hits mostly inhibitors. AID 485290; also: nearly all actives have a fitted effect of over 40% in size
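E. coli-derived human Tdp1, 1 nM final. Cpd preinc 15 min RT; substrate 15 nM final, 5 min RT; AS bead mix 10 ug/ml final, 10 min RT. Signal loss = tyrosine-FITC cleavage. No-enzyme wells = max signal.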
RECQ1 inh-1: inhibitors of human RECQ1 DNA helicase | Potency, µM (top dose mostly 57.3 µM), without a hit: at the top dose activity, negative = inhibition, hits mostly inhibitors | AID 2549 | hit rate 0.54% among 240,000 | RECQ1 DNA unwinding, red fluorescence kinetic read | P46063;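 also: plate controls were vehicle for no effect and no enzyme for full effect; nearly all actives have a fitted effect of over 30% in size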
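RECQ1T1 50 nM; forked duplex (20 bp + 30-nt ss tails) 200 nM, ATP 2 mM final; pH 8.0, 2 mM MgCl2, 2.5 ug/ml poly(dI-dC); 15 min compound preincubation; discontinuous kinetic read over 2 h at RT.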
BLM inh: Bloom syndrome helicase (human) inhibition. P54132. Potency, µM (series often up to 56.1 µM), for inactives: top-dose activity change, negative = inhibition, actives largely listed as inhibitors. recombinant BLM DNA unwinding, fluorescence dequenching. hit rate 0.2% among 350,000;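 also: plate controls were vehicle for no effect and no enzyme for full effect; nearly all actives have a fitted effect of over 35% in size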
Target sequence (P54132 whole entry, looked up): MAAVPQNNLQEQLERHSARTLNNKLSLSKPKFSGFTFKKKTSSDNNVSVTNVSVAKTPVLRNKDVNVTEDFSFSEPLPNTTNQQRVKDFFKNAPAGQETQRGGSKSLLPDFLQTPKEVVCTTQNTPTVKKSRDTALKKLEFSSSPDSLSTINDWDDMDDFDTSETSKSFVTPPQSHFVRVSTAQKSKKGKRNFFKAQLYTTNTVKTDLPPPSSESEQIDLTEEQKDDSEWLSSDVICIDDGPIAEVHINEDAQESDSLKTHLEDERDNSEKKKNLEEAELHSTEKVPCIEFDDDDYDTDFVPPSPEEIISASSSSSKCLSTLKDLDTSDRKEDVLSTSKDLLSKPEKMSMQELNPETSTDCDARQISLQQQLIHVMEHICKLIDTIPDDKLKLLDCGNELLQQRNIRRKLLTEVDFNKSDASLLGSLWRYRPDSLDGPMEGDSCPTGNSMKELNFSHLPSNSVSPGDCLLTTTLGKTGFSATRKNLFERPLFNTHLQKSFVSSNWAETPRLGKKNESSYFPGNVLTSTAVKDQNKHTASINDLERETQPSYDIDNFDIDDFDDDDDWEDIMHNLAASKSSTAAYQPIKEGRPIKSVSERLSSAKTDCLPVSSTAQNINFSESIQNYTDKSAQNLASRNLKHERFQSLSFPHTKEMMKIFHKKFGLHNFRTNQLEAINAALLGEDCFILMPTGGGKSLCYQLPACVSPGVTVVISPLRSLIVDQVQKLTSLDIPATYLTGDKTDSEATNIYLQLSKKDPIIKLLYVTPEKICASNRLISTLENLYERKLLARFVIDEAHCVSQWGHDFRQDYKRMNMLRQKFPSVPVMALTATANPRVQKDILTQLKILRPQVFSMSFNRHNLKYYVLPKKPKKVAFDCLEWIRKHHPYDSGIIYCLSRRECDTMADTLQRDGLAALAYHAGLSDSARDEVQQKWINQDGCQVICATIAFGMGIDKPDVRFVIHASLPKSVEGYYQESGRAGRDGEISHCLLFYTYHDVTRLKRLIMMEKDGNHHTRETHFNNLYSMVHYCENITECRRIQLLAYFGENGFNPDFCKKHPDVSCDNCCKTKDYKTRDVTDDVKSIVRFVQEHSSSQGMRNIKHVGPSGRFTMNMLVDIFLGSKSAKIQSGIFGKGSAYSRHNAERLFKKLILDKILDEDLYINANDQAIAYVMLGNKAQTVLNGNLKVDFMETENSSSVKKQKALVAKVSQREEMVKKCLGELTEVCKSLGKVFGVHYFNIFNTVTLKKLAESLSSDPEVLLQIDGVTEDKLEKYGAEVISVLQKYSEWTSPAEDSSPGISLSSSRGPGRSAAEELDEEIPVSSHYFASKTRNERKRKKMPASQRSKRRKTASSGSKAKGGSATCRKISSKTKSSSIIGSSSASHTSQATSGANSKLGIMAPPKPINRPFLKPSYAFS
APE1 dye cs: displaces fluorescent dye from DNA, flagging APE1 artifacts; shares compounds with APE1 inh-1; DNA fluorescent dye displacement counterscreen, fluorescence; Potency, µM (series often up to 28.5 µM), inactives show at the highest dose activity change, negative = inhibition, hits mostly inhibitors; hit rate 7% among 480;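 also: loss of thiazole orange fluorescence as the dye is displaced from duplex DNA; 0% = ThO with dsDNA and no compound and -100% = ThO without dsDNA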
Endo IV inh: blocks E. coli endonuclease IV DNA cleavage. shares compounds with APE1 inh-1. E. coli Endo IV, fluorogenic AP-site DNA cleavage. Potency, µM (titrated, usually from 27.1 µM), inactives show at the top dose activity change, negative = inhibition, actives largely listed as inhibitors. hit rate 4% among 560. AID 2565;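 also: plate controls were uninhibited enzyme wells for no effect and no enzyme buffer wells for full effect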
APE1 inh-2: confirmation of inhibitors of human APE1 endonuclease; shares compounds with APE1 inh-1; purified APE1, fluorogenic abasic-site DNA cleavage; Potency, µM (highest dose often 57.1 µM), without a hit: at the top dose activity change, negative = inhibition, most hits filed as inhibitors; hit rate 44% among 750; also: nearly all actives have a fitted effect of over 30% in size
APE1 FP: compounds that displace a DNA probe from human APE1 | shares compounds with APE1 inh-1 | APE1 binding to TAMRA-labelled double-stranded DNA, fluorescence polarization displacement | Potency, µM (highest dose often 28.5 µM), inactives show at the highest dose activity, negative = inhibition, usual class: inhibitors | hit rate 7% among 480 | AID 2573
RECQ1 inh conf: confirmation of human RECQ1 helicase inhibitors. shares compounds with RECQ1 inh-1. Potency, µM (titrated, usually from 229 µM), for the others: at the top dose activity change, negative = inhibition, usual class: inhibitors. hit rate 28% among 610. AID 2708. RECQ1 helicase DNA unwinding, fluorescence; also: nearly all actives have a fitted effect of over 45% in size
RECQ1 ADP FP: counter-screen for RECQ1 inhibitors: ADP displacement. shares compounds with RECQ1 inh-1. ADP fluorescence polarization displacement counterscreen. Potency, µM (series often up to 228 µM), for inactives: at the highest dose activity change, negative = inhibition, actives largely listed as inhibitors. hit rate 27% among 530; also: nearly all actives have a fitted effect of over 45% in size
RECQ1 inh-2: blocks human RECQ1 DNA unwinding; shares compounds with RECQ1 inh-1; recombinant RECQ1 DNA unwinding, red fluorescence; Potency, µM (titrated, usually from 119 µM), without a hit: at the top dose activity, negative = inhibition, hits mostly inhibitors; hit rate 15% among 1,100; AID 504841; also: nearly all actives have a fitted effect of over 50% in size
* = called active by the depositor; i = inactive; ? = inconclusive; . = no result given; [ ] = remark or other dose. Only some compounds are listed: those with a hit (about 0.87% of all), similar ones and a draw of the others. Calls follow the shape of the dose curve; as a rule, active = well fitted curve in the direction sought with a large enough effect; inconclusive = small, poorly fitted or top-dose-only effect, or another doubt; inactive = no such curve, though single readings can be large; an effect the other way counts as inactive or inconclusive. Unless noted, % is scaled to controls: 0 for no effect and ±100 for the full control effect; potency is read from the fitted curve at half-maximal effect.

SMILES	KAT2A inh	APE1 inh-1	TDP1 inh	RECQ1 inh-1	BLM inh	APE1 dye cs	Endo IV inh	APE1 inh-2	APE1 FP	others
O=c1[nH]c(Nc2ccccc2)cc2ccccc12	-11.9%	?	11.4%	?	2.9%	.	.	.	.	RECQ1 inh-2=?
COc1cc(/C=C/[N+](=O)[O-])ccc1OCc1cccc(C(=O)O)c1	-14.0%	6.31µM*	.	20µM*	?	20.0%	4.5%	?	28.8%	RECQ1 inh conf=18.0%[114 µM];RECQ1 ADP FP=?
CCOc1ccc(C2NC(=O)NC(c3ccccc3)=C2C(C)=O)cc1OC (configuration not stated)	1.7%	17.4%	4.1%	.	-0.8%	.	.	.	.
COC(=O)c1ccc(C(NC(=O)OCc2ccccc2)/C(F)=C/[C@@H](C)C(=O)NCCc2c[nH]c3ccc(OC)cc23)cc1 (some centres not stated)	.	-5.0%	12.9%	-7.0%	-6.1%	.	.	.	.
O=C(Cc1nnc(CNC(=O)c2ccccc2)o1)Nc1cc(C(F)(F)F)ccc1Cl	.	.	0.3%	.	.	.	.	.	.
O=C1/C(=C/c2ccc(O)c(O)c2)Oc2cc(O)ccc21	-16.2%	?	.	?	-14.8%	-4.7%	176.6%	?	26.6%	RECQ1 inh-2=56.2µM*
Cc1cc(NC(=O)Cc2cccs2)no1	-14.1%	28.2µM*	.	25.1µM*	?	?	?	7.94µM*	-84.7%	RECQ1 inh-2=?
COc1cccc(C(=O)N(Cc2cc3cc(C)ccc3[nH]c2=O)C(C)C)c1	1.7%	0.3%	2.9%	?	1.8%	.	.	.	.	RECQ1 inh-2=-9.6%
COc1ccc(-c2cc3nc(-c4ccccc4)cc(N4CCCC(O)C4)n3n2)cc1 (configuration not stated)	-5.4%	5.5%	-12.8%	?	-11.6%	.	.	.	.	RECQ1 inh-2=-11.4%
O=C1C=C(O)c2cccc(O)c2C1=O	?	?	.	?	-0.4%	-3.4%	-2.7%	-4.1%[24.4 µM]	1.9%	RECQ1 inh-2=-10.7%
O=C(O)CC[C@@H](C(=O)O)N1C(=O)c2ccccc2C1=O	-12.0%	?	-13.2%[56.1 µM]	-5.4%	-0.2%	-4.5%	6.4%	?	-2.1%
C[C@@]1(C(=O)O)NCCc2cc(O)c(O)cc21	?	1.78µM*	.	2.51µM*	8.91µM*	-12.4%[57.1 µM]	161.3%[57.1 µM]	-1.7%	20.2%[57.1 µM]	RECQ1 inh conf=-57.7%;RECQ1 ADP FP=?
COc1ccc(-n2c(=O)c(-c3cccc(Cl)c3)nc3cncnc32)cc1	-4.9%	15.6%	.	?	1.6%	.	.	.	.	RECQ1 inh-2=-3.2%
